A selection: hits, their analogues and other compounds. The true share with any hit is near 7.5%.
ELG1 genotoxic: genotoxicity induction in ELG1-luciferase HEK293T cells | HEK293T ELG1-luciferase reporter, luminescence, 16 h | 1.3% of 330,000 active | Potency, µM (titrated, usually from 46 µM), most hits filed as activators; note: nearly all actives have a fitted effect of over 60% in size
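ELG1-luciferase HEK293T cells, 2,000/well; compound pinned in; 16 hr, 37 °C, 5% CO2; ONE-Glo, 30 min RT; luminescence on CCD imager.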
NPC1 promoter act: activates the NPC1 promoter; 2.4% of 320,000 active; AID 485313; Huh7 NPC1 promoter luciferase reporter, 24 h; Potency, µM (doses to about 9.22 µM), most hits filed as activators; note: nearly all actives have a fitted effect of over 60% in size
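Compounds in DMSO were transferred onto Huh7 NPC1-luciferase reporter cells pre-incubated 2 h; after 24 h at 37 °C, Amplite reagent was dispensed and luminescence recorded 10 min later.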
Rab9 prom act: activates the Rab9 promoter. 2.8% of 320,000 active. AID 485297. Huh7 Rab9 promoter-luciferase reporter, luminescence, 24 h. Potency, µM (titrated, usually from 9.22 µM), actives largely listed as activators; note: nearly all actives have a fitted effect of over 60% in size
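Promoter activation is measured as luciferase luminescence in Huh7 cells stably transfected with a Rab9 promoter–luciferase construct, following 24 h compound exposure at 37 °C and 10 min reagent incubation at ambient temperature.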
KinaseGlo FLuc: Kinase-Glo luciferase inhibition (counter-screen); 0.28% of 200,000 active; Kinase-Glo luciferase, ATP luminescence, 8 min; Q27757; Potency, µM (highest dose often 38.3 µM), most hits filed as inhibitors; note: nearly all actives have a fitted effect of over 60% in size
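Light output from Kinase-Glo luciferase with luciferin and 10 uM ATP in 50 mM imidazole pH 7.2, KCl, MgCl2, Tween 20, BSA; compound pin-delivered, 8-min ambient incubation, then luminescence read.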
SMN2 splice enh: increases expression of the SMN2 splice variant | Potency, µM (highest dose often 46.1 µM), actives largely listed as activators | HEK293 SMN2-luciferase splicing reporter, luminescence, 30-36 h | 2.8% of 210,000 active; note: nearly all actives have a fitted effect of over 55% in size
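qHTS luciferase splicing reporter: luminescence rises when SMN2 exon 7 is included in transfected HEK293 cells. Compound exposure lasted 30-36 h at 37C, with 4.5 mM final sodium butyrate as control, followed by a ONE-Glo read.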
FLuc counter: counter-screen for miR-21 project: firefly luciferase inhibitors or activators; AID 588342; Potency, µM (highest dose often 57.5 µM), actives largely listed as inhibitors; 6.9% of 360,000 active; purified FLuc, Km substrates, luminescence inhibition; note: nearly all actives have a fitted effect of over 55% in size
Target sequence (P08659 whole entry, looked up): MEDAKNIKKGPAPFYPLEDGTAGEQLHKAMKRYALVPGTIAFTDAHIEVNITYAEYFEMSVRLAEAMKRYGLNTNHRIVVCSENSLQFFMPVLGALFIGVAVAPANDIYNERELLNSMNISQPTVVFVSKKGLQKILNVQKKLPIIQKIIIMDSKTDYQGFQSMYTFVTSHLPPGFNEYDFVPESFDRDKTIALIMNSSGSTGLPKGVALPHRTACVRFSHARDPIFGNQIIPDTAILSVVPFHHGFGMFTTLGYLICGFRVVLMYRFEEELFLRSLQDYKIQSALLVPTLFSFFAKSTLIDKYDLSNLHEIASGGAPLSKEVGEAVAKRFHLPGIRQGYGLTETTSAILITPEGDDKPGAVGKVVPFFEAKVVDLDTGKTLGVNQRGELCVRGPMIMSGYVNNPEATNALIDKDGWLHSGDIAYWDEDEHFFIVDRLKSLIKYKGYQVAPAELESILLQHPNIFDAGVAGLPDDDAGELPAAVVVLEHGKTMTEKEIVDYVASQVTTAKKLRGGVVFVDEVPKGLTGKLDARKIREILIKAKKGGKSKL
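Purified P. pyralis luciferase, 10 nM final, with Km-level 10 uM D-luciferin and 10 uM ATP in 50 mM Tris acetate pH 7.5, 10 mM Mg acetate, 0.01% Tween-20, 0.05% BSA; 6-point qHTS titration about 60 µM downward; luminescence read.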
Numbers stand for hits; . = inactive; ? = inconclusive; / = not tested or not shown; [ ] = another dose, or the depositor's remark. Calls come from the whole dose curve; as a rule, active = well fitted curve in the direction sought with a large enough effect; inconclusive = small, poorly fitted or top-dose-only effect, or another doubt; inactive = no such curve, though single readings can be large; an effect the other way counts as inactive or inconclusive.

SMILES | ELG1 genotoxic | NPC1 promoter act | Rab9 prom act | KinaseGlo FLuc | SMN2 splice enh | FLuc counter
O=C(Oc1ccc(-c2csnn2)cc1)c1cccs1 | . | . | . | / | / | 2.4µM
COCC(=O)N1CCc2nc(COc3ccccc3)c3c(c2C1)CO[C@@H](C)C3 | / | / | / | .[7.66 µM] | .[9.22 µM] | /
Cc1ccc(NC(=O)c2cn(-c3ccccc3)nc2-c2ccccc2)cc1 | / | / | / | / | / | .
CC(=C/c1ccccc1)/C=N/NC(=O)c1cnccn1 | 8.9µM | 4µM | ? | . | ? | 4.8µM
Cc1cc(C)cc(NC(=O)c2sc3nc(-c4ccccc4)cn3c2C)c1 | / | / | / | / | / | .
Cn1c(=S)[nH]c2sc3c(c2c1=O)CCC(C(C)(C)C)C3 (stereo unspecified) | . | ? | ? | / | / | 4.26µM
Cc1ccccc1NC(=O)Nc1ccc2c(c1)OCO2 | ? | ? | 2.8µM | / | / | ?
O=C(Nc1ccc([N+](=O)[O-])cc1)C(=O)Nc1cccc(C(=O)O)c1 | ? | ? | ? | / | / | 0.019µM
COc1cccc(-c2nnc(SCC(=O)N3CCOCC3)o2)c1 | . | ? | 4µM | . | . | ?
O=C(Nc1ccc(F)cc1F)c1ccc(-c2ccccc2)s1 | / | / | / | / | . | .
Cc1ccc(NC(=O)c2ccc(-c3ccccc3)s2)cc1 | / | / | / | / | . | .
O=C(N/N=C/c1ccc(N2CCOCC2)s1)c1ccc(NS(=O)(=O)c2cccs2)cc1 | . | . | . | / | / | 27µM
CC1=NN(c2ccccc2)C(=O)[C@@H]1N=Nc1ccc(S(N)(=O)=O)cc1 | / | / | / | .[7.66 µM] | .[9.22 µM] | /
COc1ccc(-c2nc3ccccn3c2NCc2ccc3c(c2)OCO3)cc1 | . | ? | ? | . | 14µM | 4.8µM
Nc1ccc(-c2nnc(-c3ccc(N)cc3)o2)cc1 | 16µM | 3.5µM | 3.5µM | / | / | 3.4µM
CCC(=O)Nc1ccc(N2CCN(C(=O)c3ccco3)CC2)c(Cl)c1 | . | . | . | / | / | .
CC(=O)NCCc1nc2cc(NC(=O)c3ccc(Cl)cc3)ccc2n1C | 5.8µM | 0.71µM | 1.1µM | / | / | 8.5µM
Clc1ccc(-c2noc(CN3CCOCC3)n2)cc1 | ? | 2µM | 3.16µM | / | / | ?
S=C(NCCc1cccc(Cl)c1)NC1CCCCC1 | ? | 3.5µM | 2.8µM | / | / | 19µM
Fc1ccc(-c2noc3ncnc(NCC4CCN(Cc5ccc(Cl)cc5)CC4)c23)cc1 | / | / | / | / | / | .
O=C(CSc1ncccc1C(=O)O)c1cccc(C(F)(F)F)c1 | ? | . | ? | . | ? | 24µM
Clc1ccc2c(c1)C1OCCC1C(c1ccco1)N2 (stereo unspecified) | ? | ? | 4.5µM | ? | 13µM | ?
CCc1nc2oc3ccccc3c(=O)c2c(=O)n1-c1ccc(C)cc1 | ? | . | . | / | / | 17µM
Cc1cc2oc(=O)c(CC(=O)NCCCN(C)C)c(C)c2c2occ(C(C)(C)C)c12 | . | . | . | / | / | ?
Cc1c(/C=C(\C#N)C(=O)Nc2cccc(Cl)c2)c2ccccc2n1Cc1ccccc1Cl | / | / | / | / | . | .
SMILES | ELG1 genotoxic | NPC1 promoter act | Rab9 prom act | KinaseGlo FLuc | SMN2 splice enh | FLuc counter
COc1ccc(-c2cc(C(=O)NC3CCCC3)no2)cc1 | 3.7µM | 0.79µM | 1.8µM | / | / | 2.1µM
O=C(Nc1ccc2c(c1)CCC2)c1cc2ccccc2o1 | 1.6µM | 1.3µM | 1.3µM | . | 13µM | 1.3µM
CC(C)(C)c1ccc(C(=O)NCc2ccccc2)cc1 | . | . | 6.3µM | . | / | 11µM
Cc1cc(C)nc(Nc2ccc(N3CCOCC3)cc2)n1 | . | . | . | . | . | ?
c1ccc(CNc2cncnc2)cc1 | . | . | . | / | / | .
CCCOC(=O)c1ccc(NC(=O)Cc2csc(C)n2)cc1 | / | / | / | / | / | .
CC(C)Oc1ccc(C(=O)Nc2ccc(-c3nc4ccccc4s3)cc2)cc1 | / | / | / | / | / | .
Clc1ccc(OCCCn2ccnc2)c(Br)c1 | . | . | . | . | . | 19µM
CCCOc1ccc(C(=O)CCNc2cccc(Cl)c2)cc1 | . | . | . | . | . | .
CC(C)(C)C1CCc2c(sc3ncn(N)c(=N)c23)C1 (stereo unspecified) | . | . | . | / | / | .
COc1ccc(/C=C/C(=O)c2nc3ccccc3n2CC(=O)c2ccc(OC)cc2)cc1 | . | . | . | . | . | 9.5µM
CCn1ncc(Br)c1C(=O)Nc1sc2c(c1C(N)=O)CCC2 | . | . | . | . | . | .
O=C(NCC1CCCO1)c1ccc2c3n(nc2c1)-c1ccccc1CO3 (stereo unspecified) | ? | 1µM | 1.1µM | / | / | 4.8µM
O=C(N/N=C/c1ccc(N2CCOCC2)cc1)c1cccs1 | ? | 2.8µM | ? | ? | 11µM | 8.5µM
CCOC(=O)c1sc(N/N=C/c2cc(Br)c(O)c(OC)c2)nc1C | . | . | . | / | / | ?
O=C(NC1CCCCCC1)c1ccc2c(c1)sc1nc(-c3ccc(F)cc3)cn12 | / | / | / | / | / | .
O=C(NC(=S)Nc1ccc(Br)cn1)c1cncc(Br)c1 | . | . | . | . | . | .

Source: PubChem BioAssay
